# Screening data: PubChem, National Center for Advancing Translational Sciences (NCATS)
# An excerpt weighted towards active compounds, which were near 10% of everything screened.
# MCF10A rerep: induces DNA re-replication in MCF 10a normal breast cells; Potency, µM (series often up to 46.1 µM), for the others: at the top dose activity, positive = re-replication, hits mostly activators; MCF 10A DNA re-replication, Hoechst nuclear intensity, 48 h; AID 624296; 2.9% of 350,000 active; further: % of control where 0% means no effect; nearly all actives have a fitted effect of over 50% in size
# KB-V1 MDR tox: KB-V1 MDR subline cytotoxicity | KB-V1 MDR cells viability, CellTiter-Glo, 72 h | Potency, µM (titrated, usually from 46.1 µM), usual class: cytotoxic | 3.4% of 400,000 active | AID 1347076; further: on the % scale 0 is the no-effect control and ±100 the full control effect; nearly all actives have a fitted effect of over 60% in size
#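 Following 72 h at 37 degrees C with compound, KB-V1 cell viability was read by CellTiter-Glo luminescence, medium being phenol-red-free DMEM plus 10% FBS; concentration-response parameters came from normalized, curve-fitted qHTS data.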
# RORgamma inh: ROR gamma (mouse) transcription inhibition; Drosophila S2 Gal4-RORgamma UAS-luciferase reporter, 20 h; 5.4% of 310,000 active; AID 2551; Potency, µM (series often up to 53.6 µM), without a hit: top-dose activity change, negative = inhibition, hits mostly inhibitors; P51450; further: on the % scale 0 is the no-effect control and ±100 the full control effect; nearly all actives have a fitted effect of over 60% in size
# Target sequence (P51450 whole entry, looked up, the tested form may be a part): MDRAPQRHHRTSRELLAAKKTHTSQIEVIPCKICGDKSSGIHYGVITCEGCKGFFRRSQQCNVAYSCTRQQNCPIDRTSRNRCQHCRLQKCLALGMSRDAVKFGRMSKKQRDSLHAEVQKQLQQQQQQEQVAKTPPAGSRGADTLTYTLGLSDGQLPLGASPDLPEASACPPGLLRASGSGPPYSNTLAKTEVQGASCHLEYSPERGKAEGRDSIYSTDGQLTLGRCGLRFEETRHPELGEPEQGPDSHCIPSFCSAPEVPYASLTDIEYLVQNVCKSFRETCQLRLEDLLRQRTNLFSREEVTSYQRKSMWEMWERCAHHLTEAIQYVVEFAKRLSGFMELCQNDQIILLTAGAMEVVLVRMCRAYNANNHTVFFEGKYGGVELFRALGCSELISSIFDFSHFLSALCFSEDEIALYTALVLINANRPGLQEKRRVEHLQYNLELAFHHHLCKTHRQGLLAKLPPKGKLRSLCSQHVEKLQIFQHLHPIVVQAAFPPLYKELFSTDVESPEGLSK
#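 Using a luciferase readout, inhibitors were identified by reduced reporter activity in Drosophila cells coexpressing a copper-inducible Gal4–ROR gamma fusion and UAS-driven Photinus luciferase, incubated 20 hr after 700 uM copper sulfate.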
# SW480 rerep: inducers of DNA re-replication in SW480 colon cancer cells; Potency, µM (doses to about 46.1 µM), for inactives: at the highest dose re-replication activation, actives largely listed as activators; 1.8% of 340,000 active; AID 624297; SW480 DNA re-replication, Hoechst DNA content imaging, 48 h; further: % of control where 0% means no effect; nearly all actives have a fitted effect of over 55% in size
#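 Per well, 250 cells were exposed to pinned compound for 48 hr. Nuclear DNA was visualised with Hoechst (40 min, 37 C) and total object intensity recorded by fluorescence scanning.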
# Gal4-VP16 FLuc: counter-screen for ROR gamma inhibitors: Gal4-VP16 reporter. Drosophila S2 Gal4-VP16 UAS-luciferase, luminescence, 20 h. 3.5% of 310,000 active. Potency, µM (titrated, usually from 53.6 µM), for inactives: at the highest dose activity, negative = inhibition, hits mostly inhibitors;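 further: Gal4-VP16 expression switched on by copper sulfate through the metallothionein promoter; on the % scale 0 is the no-effect control and ±100 the full control effect; nearly all actives have a fitted effect of over 50% in size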
# KB-3-1 tox: KB-3-1 parental cell cytotoxicity; AID 1347075; 1.4% of 400,000 active; KB-3-1 viability, CellTiter-Glo ATP luminescence, 72 h; Potency, µM (titrated, usually from 46.1 µM), actives largely listed as cytotoxic; further: on the % scale 0 is the no-effect control and ±100 the full control effect; nearly all actives have a fitted effect of over 60% in size
#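 Screening of KB-3-1 cells (DMEM, 10% FBS, phenol-red free) ran from lowest to highest compound concentration; after 72 h at 37 °C viability was read luminescently and curves fitted.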
# Active calls of the source: *; i = inactive; ? = inconclusive; . = no result given; [ ] = dose if it differs, or a comment. The call rests on the fitted dose curve; in most records, active means well fitted curve in the direction sought with a large enough effect; inconclusive means small, poorly fitted or top-dose-only effect, or another doubt; inactive means no such curve, though single readings can be large; an effect the other way counts as inactive or inconclusive. Potency means the concentration at half of the fitted maximal effect.
SMILES,MCF10A rerep,KB-V1 MDR tox,RORgamma inh,SW480 rerep,Gal4-VP16 FLuc,KB-3-1 tox
CCCCc1c(-c2ccccc2OC)ncn1Cc1ccc(-c2ccccc2)cc1,.,10µM*,.,.,.,?
O=C(Nc1cccc(NC(=O)c2cccs2)c1)c1ccco1,10%,15µM*,7%,-9%,9%,i
CC(=NNc1ccccc1)C(C)=NNc1ccccc1,14%,i,.,-2%,.,i
COc1ccc(Cn2c(N)c(C#N)c3nc4ccccc4nc32)cc1,7.3µM*,?,2%,9.2µM*,?,i
Cc1nc(N2CCC(C)CC2)c2c(C)c(C(=O)Nc3ccc(C(F)(F)F)cc3)sc2n1,?,?,-4%,10%,10%,i
COc1ccc(-c2nc3ccccc3s2)cc1NC(=O)c1ccccc1OC,.,i,.,.,.,i
CC(/C=C/c1ccccc1)=N\Nc1nc(C)cc(C)n1,-40%,?,0.45µM*,?,5µM*,i
COc1cc(/C=C(/C(=O)c2cccs2)c2nc3ccccc3[nH]2)cc(OC)c1O,16µM*,21µM*,?,23µM*,?,3.7µM*
O=C(Cc1ccc(F)cc1)Nc1nnc2n1CCS2,.,i,.,.,.,i
Cc1ccc(-c2nnc(SCC(=O)N/N=C/c3ccc(C)s3)n2-c2ccc(C)cc2)cc1,?,?,18µM*,.,?,?
O=C(Cn1nc(CNc2ccc(Cl)cc2)[n+]2c1CCCCC2)c1ccc(Br)cc1,24%,i,?,-5%,?,?
N#Cc1c(N)n(-c2ccc(O)cc2)c2nc3ccccc3nc12,?,i,-7%,-3%,-5%,?
Cc1ccc2nc(N3CCC(C(=O)O)CC3)nc(-c3ccccc3)c2c1,21µM*,i,14%,0%,-11%,i
COC(=O)N/N=C/c1ccc(-c2cccc(Cl)c2)o1,4%,i,39%,1%,-12%,i
CCN(CC)S(=O)(=O)c1ccc(NC(=O)C2c3ccccc3Oc3ccccc32)cc1,-38%,18µM*,-5%,2%,?,i
COc1ccc(C(C(=O)NC2CCCC2)N(C(=O)c2ccoc2C)c2ccc(C)cc2)cc1 (stereo unspecified),-9%,i,?,?,6%,i
C/C(=N\NC(=O)Cc1ccccc1)c1ccc(Cl)s1,0%,?,2%,?,2%,i
Cc1cc(C)c2[nH]c(O)c(N=NC(=S)NCC3CCCO3)c2c1 (stereo unspecified),13%,?,5µM*,13%,7.1µM*,i
Cc1cc(N2CCN(C)CC2)nc2ccc(NC(=S)N3CCC4(CC3)OCCO4)cc12,-6%,i,1%,-4%,-11%,?
CC(C)Oc1ccc(C(=O)NC(=S)N2CCOCC2)cc1,-4%,i,3.5µM*,.,1.3µM*,i
CCOC(=O)c1cc2c(=O)n3ccccc3nc2n(CCCOC)c1=NC(=O)c1c(-c2ccccc2Cl)noc1C,.,i,.,.,.,i
Clc1cccc(N/N=C/c2ccc(N3CCOCC3)cc2)c1,3%,?,28%,-5%,18%,i
COc1ccc(CNc2nc3c(c(=O)n(Cc4ccc(Br)cc4)c(=O)n3C)n2C)cc1,?,9.2µM*,10%,17%,-16%,?
COc1ccc(/C=N/NC(=O)c2cc3c(OC)ccc(OC)c3[nH]2)cc1O,?,9.2µM*,-42%,?,?,2.9µM*
CCOc1ccccc1C(=O)Nc1ccccc1O,0%,i,11%,-12%,-2%,i
SMILES,MCF10A rerep,KB-V1 MDR tox,RORgamma inh,SW480 rerep,Gal4-VP16 FLuc,KB-3-1 tox
CCOC(=O)c1c(NC(=O)c2nn(CC)cc2Br)c(C#N)nn1-c1ccccc1,-1%,16µM*,-2%,4%,3%,i
Cc1cc(OCC(=O)Nc2ccncc2)cc(C)c1Br,7%,?,0%,0%,11µM*,?
Cc1onc(-c2c(F)cccc2Cl)c1C(=O)NC(=S)NCc1cccnc1,-1%,?,16µM*,-6%,?,i
CCCCCC(=O)NNC(=S)NC(=O)c1ccccc1[N+](=O)[O-],5%,?,?,13%,-11%,i
CCCS(=O)(=O)N1CC(=O)N(c2cc(C)cc(C)c2)C(C)(C(=O)NC2CCCCCC2)C1 (stereo unspecified),.,i,.,.,.,i
CC(Nc1ncnc2ccccc12)c1ccccc1 (stereo unspecified),23%,?,?,?,2.8µM*,i
Cc1ccc(CNC(=O)c2oc3ccc(S(=O)(=O)N4CCC(C)CC4)cc3c2C)cc1,.,i,.,.,.,i
Cc1sc(NC(=O)c2ccco2)c(C(c2ccncc2)N2CCOCC2)c1C (stereo unspecified),8%,i,16%,10%,3%,i
CN(N=O)c1ccc2c(c1)Cc1ccccc1-2,.,i,.,.,.,i
O=[N+]([O-])c1ccc(/C=N/N=C/c2ccc([N+](=O)[O-])o2)o1,2.6µM*,8.2µM*,1.1µM*,1%,4.5µM*,?
O=C(NC(=S)NCc1ccncc1)c1ccccc1,2%,i,2%,-5%,-2%,i
COc1ccc(/C=C(\C#N)c2nc(-c3cc(Cl)ccc3OC)cs2)cc1,.,i,.,.,.,i
Cc1ccc(-n2nnnc2SCn2nnc3ccccc3c2=O)c(C)c1,4%,?,?,-1%,7.1µM*,?
CC(C)(C)c1cc[n+](C2=C([O-])c3ccccc3C(=O)/C2=N\S(=O)(=O)c2ccccc2)cc1,5%,i,5.6µM*,?,6.3µM*,i
CSc1ccc(CCNC(=O)c2c(C)nn(-c3ccc(F)cc3)c2-n2cccc2)cc1,.,5.8µM*,.,.,.,3.3µM*
CC(C)n1cc(CN2CCC(C(=O)Nc3ccc(Oc4ccccc4F)cc3)CC2)cn1,8%,i,-9%,?,?,?
COc1ccc(N/C=C(\C=C\C#N)S(=O)(=O)c2ccccc2)cc1,3.7µM*,i,5%,?,?,i
COCCCn1c(=N)c(C(=O)NCc2ccco2)cc2c(=O)n3cccc(C)c3nc21,.,?,.,.,.,i
O=C(CC1S/C(=N/N=C2CCCCCC2)NC1=O)Nc1ccc(Br)cc1F (stereo unspecified),17%,i,2.2µM*,9%,5.6µM*,i
Cn1c(-c2c(N)n(CCCc3ccccc3)c3nc4ccccc4nc23)nc2ccccc21,?,9.2µM*,0.79µM*,16µM*,2.8µM*,?
